Source: PubChem BioAssay (National Center for Advancing Translational Sciences (NCATS))
CHX counter: counter-screen hit for Shiga toxin inhibitors, cycloheximide; cell reporter, cycloheximide protein synthesis inhibition counterscreen; max response, %; hit rate 12% among 300,000; AID 2314; in the data active means max response mostly above about 13%, no sharp cut-off; inactive means mostly below about 14%; further: read at 38.3 µM for the half of the compounds with a filed dose; 0% is about no effect
Sm TGR block: inhibitors of Schistosoma mansoni thioredoxin glutathione reductase. AID 485364. purified TGR, DTNB reduction, TNB absorbance 405 nm. Potency, µM (highest dose often 114 µM), for the others: top-dose activity change, negative = inhibition, hits mostly inhibitors. hit rate 3% among 360,000. Q962Y6; further: potency means the concentration at half of the fitted maximal effect; on the % scale 0 is the no-effect control and ±100 the full control effect; nearly all actives have a fitted effect of over 60% in size
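Kinetic colorimetric format: TGR-catalysed, NADPH-driven DTNB reduction monitored via TNB absorbance. Enzyme dispensed at 20 nM; compound exposure 15 min at room temperature before reaction start.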
Shiga toxin inh: Shiga toxin inhibition; Vero cells, Shiga toxin protein synthesis inhibition reporter; inhibition, % at 38.7 µM; hit rate 9.2% among 290,000; in the data active means inhibition mostly above about 28%, no sharp cut-off; inactive means mostly below about 43%; further: 0% is about no effect
FBPA Giardia inh: inhibitors of Giardia lamblia fructose-1,6-bisphosphate aldolase; A8B2U2; purified Giardia FBPA; Potency, µM (titrated, usually from 59.6 µM), inactives show at the top dose activity, negative = inhibition, actives largely listed as inhibitors; hit rate 0.71% among 290,000; further: potency means the concentration at half of the fitted maximal effect; on the % scale 0 is the no-effect control and ±100 the full control effect; nearly all actives have a fitted effect of over 55% in size
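Giardia FBPA (40 nM reagent) was preincubated 10 min at RT with compound (up to 57.5 uM final), then substrate plus GAPDH/TPI/NAD/arsenate coupling system with diaphorase/resazurin was added; resorufin fluorescence (525/598 nm) was read after 20 min.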
Tb PYK inh: T. brucei pyruvate kinase inhibition. Q57TT1. TbPYK enzyme, Kinase-Glo Plus ATP luminescence, 45 min. Potency, µM (highest dose often 76.8 µM), for the others: at the highest dose activity, negative = inhibition, hits mostly inhibitors. hit rate 0.12% among 410,000; further: potency means the concentration at half of the fitted maximal effect; on the % scale 0 is the no-effect control and ±100 the full control effect; nearly all actives have a fitted effect of over 50% in size
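Quantitative HTS: titrated library compounds versus trypanosomal pyruvate kinase in TEA buffer (pH 7.2) containing KCl, MgCl2, BSA and Tween-20. Reactions were initiated with ADP, 130 uM final. Kinase-Glo Plus luminescence was read after 45 min at RT.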
LmPK inhibitor: LmPK (Leishmania mexicana) enzyme inhibition; AID 1721; Potency, µM (top dose mostly 57.5 µM), for the others: at the top dose activity change, negative = inhibition, usual class: inhibitors; purified LmPK, Kinase-Glo ATP luminescence, 1 h; hit rate 0.37% among 290,000; further: potency means the concentration at half of the fitted maximal effect; on the % scale 0 is the no-effect control and ±100 the full control effect
Target sequence (Q27686 whole entry, looked up): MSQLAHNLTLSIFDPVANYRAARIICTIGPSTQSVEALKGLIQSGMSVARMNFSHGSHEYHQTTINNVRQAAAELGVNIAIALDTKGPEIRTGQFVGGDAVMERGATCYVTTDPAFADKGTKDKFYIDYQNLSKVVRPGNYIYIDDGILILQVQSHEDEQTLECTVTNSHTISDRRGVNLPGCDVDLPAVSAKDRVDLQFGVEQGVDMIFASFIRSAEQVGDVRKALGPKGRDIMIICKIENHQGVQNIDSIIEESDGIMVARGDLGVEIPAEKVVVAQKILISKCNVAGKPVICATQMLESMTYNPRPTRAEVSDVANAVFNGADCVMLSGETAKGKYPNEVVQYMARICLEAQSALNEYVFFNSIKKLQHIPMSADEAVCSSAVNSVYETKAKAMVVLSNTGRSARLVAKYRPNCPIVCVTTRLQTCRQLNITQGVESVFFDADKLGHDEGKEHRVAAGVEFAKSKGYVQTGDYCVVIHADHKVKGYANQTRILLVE
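ATP generated from ADP (0.1 mM) and PEP (0.5 mM) by 0.1 nM LmPK over 1 h at room temperature (pH 7.2 imidazole buffer) was detected by coupled luciferase luminescence. Values were normalized to uninhibited and no-enzyme wells.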
The depositor's hits bear a star; ? = inconclusive; . = no result given; + = active, no number; [ ] = dose if it differs, or a comment. Only a selection was taken, and hits are over-represented in it overall. Unless noted, the call rests on the fitted dose curve; in most records, active means well fitted curve in the direction sought with a large enough effect; inconclusive means small, poorly fitted or top-dose-only effect, or another doubt; inactive means no such curve, though single readings can be large; an effect the other way counts as inactive or inconclusive.

SMILES	CHX counter	Sm TGR block	Shiga toxin inh	FBPA Giardia inh	Tb PYK inh	LmPK inhibitor
CCOC(=O)Cc1csc(NC(=O)COc2ccc(C)cc2)n1	10	43%	11	-16%	-13%	4%
O=C(CSc1ccc([N+](=O)[O-])cn1)Nc1ccc2c(c1)OCCO2	17*	-9%	34	-13%	-5%	0%
O=P(O)(O)C(O)(Cc1cnc2ccccn12)P(=O)(O)O	.	.	.	.	1%	.
COc1cc(Cl)c(C)cc1NC(=O)COC(=O)c1ccc(CN2CCCC2=O)cc1	.	1%	.	.	-1%	.
CCOc1ccc(CNC(=O)Cn2nc(C)c3nn(-c4ccc(Cl)cc4)c(C)c3c2=O)cc1	.	5%	.	.	1%	.
c1ccc(Nc2ccccn2)cc1	17*	-8%	4	0%	-13%	1%
O=C(/C=C/Nc1cccc(O)c1)c1ccccc1	15	?	16	-2%	-12%	14µM*
CC(=O)N1CCN(c2ccc(NC(=O)c3ccco3)cc2)CC1	18	-15%	72*	-10%	-12%	4%
O=C(CS(=O)(=O)c1cccc2nsnc12)Nc1ccc(F)cc1F	.	-32%	.	.	4%	.
COc1ccc(C(=O)c2ncc(C(F)(F)F)cc2Cl)cc1	9	2%	13	-1%	-9%	0%
CCOc1ccc(CNc2nnnn2C)cc1	-2	-2%	.	6%	-1%	1%
Cc1ccc(C2=NN(S(C)(=O)=O)C(c3ccc4c(c3)OCO4)C2)cc1 (configuration not stated)	76*	-1%	+	-1%	-16%	-15%
O=C(Oc1ccc(-c2cnc3ccccc3n2)cc1)c1ccc(Br)o1	24	0%	45	-2%	4%	-2%
O=C1CCn2nc(-c3ccc(Cl)cc3)cc2N1	44*	9%	79*	4%	-1%	-14%
CN(C)CCNc1ncnc2c1cnn2-c1cccc(Cl)c1	.	9%	.	.	-7%	.
C=C[C@](C)(O)CCC1C(=C)CC(O)C2C(C)(C)CCCC12C (some centres not stated)	.	.	.	-2%	.	.
CN(C)C(=O)CCCc1nc(-c2ccc(Cl)cc2)no1	38*	44%	156*	0%	-5%	-5%
Cc1nc(CSc2nnc(N)s2)cs1	-1	3%	7	0%	-2%	1%
Cc1cccc(OCC(=O)NC2CCCC2)c1	13	-14%	63	0%	6%	1%
Cc1cc(C)c(C#N)c(SCc2nc3ccccc3[nH]2)n1	36*	-3%	94*	-15%	-7%	2%
Cc1cccc(NC(=O)c2ccc(NCCO)c([N+](=O)[O-])c2)n1	30*	4%	53*	-6%	-4%	-2%
Cc1ccc(N/C=C2/Sc3ccccc3NC2=O)cc1	45*	6%	70*	4%	-1%	-2%
CCc1cccc(NC(=O)CSc2ncccc2C(=O)Oc2ccccc2Cl)c1	-3	6%	-4	.	-4%	.
O=C(c1ccc2c(c1)OCO2)C1CCCN(C(=O)c2cnn(Cc3ccccc3)c2)C1 (configuration not stated)	21*	-11%	38*	4%	-1%	0%
O=C(Nc1nc(-c2ccncc2)cs1)c1ccco1	12	-25%	53	-7%	-18%	-8%
SMILES	CHX counter	Sm TGR block	Shiga toxin inh	FBPA Giardia inh	Tb PYK inh	LmPK inhibitor
O=C(NC1CCCCCC1)c1ccc(OCC2CCCO2)cc1 (configuration not stated)	24*	1%	59*	-2%	-8%	?
CC(=O)c1sc(NC(=O)c2cc(=O)c3ccccc3o2)nc1C	36*	3%	60*	3%	-7%	1%
Cc1ccc(NC(=O)C(=O)NCc2ccc(/C=N/NC(=O)c3c(C)nc4ccccn34)o2)cc1	28*	0%	39	-7%	-1%	-9%
Cc1ccc2c(CN3CCC(C)CC3)cc(=O)oc2c1	53*	-7%	151*	4%	1%	0%
O=c1c2ccccc2cnn1Cc1n[nH]c(=S)n1-c1ccc(Cl)cc1	72*	8%	52*	2%	?	?
COc1ccc(C(=O)NC(=S)Nc2ccc(N3CCOCC3)cc2)cc1Cl	-6	20µM*	-13	-7%	-1%	-10%
CCC1CCCCN1C(=O)/C=C/c1ccc2c(c1)OCO2 (configuration not stated)	9.8*	12%	38	3%	-1%	1%
COc1ccc(C(=O)NCCNc2ccccc2[N+](=O)[O-])cc1	32*	.	77*	-11%	0%	-13%
COc1ccc(/C=C/C(=O)N2CCOCC2)cc1OC	-3	-8%	-6	7%	-1%	-7%
O=C1CC(c2ccco2)Cc2nc(N3CCc4ccccc4C3)ncc21 (configuration not stated)	-3	32µM*	-5	-7%	2%	1%
COc1ccc(N2CCN(C(=O)C(Cc3ccccc3)NC(=O)c3ccccc3)CC2)cc1 (configuration not stated)	.	.	.	.	-9%	.
CC/C(=N\NC(=O)c1csc(C)c1C)c1cccs1	37*	3%	95*	-7%	3%	-3%
CC(=O)Nc1nonc1NC(=O)c1ccc(C(C)(C)C)cc1	20*	9%	58*	2%	2%	1%
NCCCC[C@H](NC(=O)[C@@H]1CCCN1C(=O)[C@@H](N)CCCN=C(N)N)C(=O)N1CCC[C@H]1C(=O)N[C@@H](CCC(N)=O)C(=O)N[C@@H](CCC(N)=O)C(=O)N[C@@H](Cc1ccccc1)C(=O)O	-5	.	-10	2%	.	.
COc1ccc(NC(=O)CN(c2ccc(C)cc2)S(=O)(=O)c2cccc3nonc23)cc1OC	.	0%	.	.	3%	.
COc1ccc(OC)c(C2=Nn3c(nnc3-c3cccc(OC)c3OC)SC2)c1	-5	.	-6	5%	.	.
COc1ccc(CNc2ccc3c(c2)CCC3)cc1Br	41*	-23%	70*	?	2%	3%
Cc1ccc(C(=O)NCCc2csc(C)n2)cc1	27*	1%	55*	-1%	6%	-1%
COc1ccc(N/C(=C(/C(Cl)=C(Cl)Cl)[N+](=O)[O-])n2nnc3ccccc32)cc1OC	4	22µM*	2	?	.	1%
CCOC(=O)/C(=C/c1c2ccccc2cc2ccccc12)NC(=O)c1ccccc1	6	16%	-3	-1%	2%	-2%
COc1cccc(OC)c1C(=O)Nc1ccc(N2CCCC2)cc1	-2	-10%	.	-3%	?	0%
